What all share (details): mRNA level, 48 h; actives raise or lower the signal
Read-out in assay [1]: Bcl-2 (BAX) gene, BAX (gene 581)
Put plainly: LTEA_HepaRG_BAX: Life Technologies and Expression Analysis (LTEA) Assay for Bcl-2 (BAX) gene using HepaRG (AID 2283470). In outline: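 Gene expression measured by Fluidigm qRT-PCR with three housekeeping genes for normalisation. HepaRG cells, plated 48 h beforehand, treated 48 h at up to 100 uM (8-point, half-log) in 0.5% DMSO. Bidirectional fitting versus DMSO.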

Read-out in assay [2]: adenosine kinase (ADK) gene, ADK (gene 132)
Briefly: LTEA_HepaRG_ADK: Life Technologies and Expression Analysis (LTEA) Assay for adenosine kinase (ADK) gene using HepaRG (AID 2283471). In outline:
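HepaRG (human liver), 48 h chemical exposure, 8-pt half-log series, top 100 uM, 0.5% DMSO vehicle. Readout: ADK mRNA by qRT-PCR vs housekeeping genes; bidirectional curve fit relative to DMSO baseline.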

Read-out in assay [3]: Alpha-fetoprotein (AFP) gene, AFP (gene 174)
Put plainly: LTEA_HepaRG_AFP: Life Technologies and Expression Analysis (LTEA) Assay for Alpha-fetoprotein (AFP) gene using HepaRG (AID 2283472). In a few lines:
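AFP transcript measured by TaqMan qRT-PCR with three housekeeping genes for normalization, after 48 h chemical treatment of HepaRG cells (top 100 uM, half-log steps, 0.5% DMSO). Gain or loss fitted against vehicle.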

Read-out in assay [4]: BCL2L11 (gene 10018)
Briefly: LTEA_HepaRG_BCL2L11: Life Technologies and Expression Analysis (LTEA) Assay for Bcl-2 (BCL2L11) gene using HepaRG (AID 2283473). In a few lines: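 Read-out is BCL2L11 transcript level by qRT-PCR, normalized to three housekeeping genes and fitted bidirectionally against 0.5% DMSO vehicle. HepaRG cells received chemicals for 48 h in serum-free induction medium, 100 uM down in half-log dilutions.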

Read-out in assay [5]: Apolipoprotein A-V (APOA5) gene, APOA5 (gene 116519)
Briefly: LTEA_HepaRG_APOA5: Life Technologies and Expression Analysis (LTEA) Assay for Apolipoprotein A-V (APOA5) gene using HepaRG (AID 2283474). In a few lines:
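Readout is APOA5 transcript level by qRT-PCR on Fluidigm dynamic arrays, normalized to three housekeeping genes. HepaRG cultures received chemicals for 48 h at up to 100 uM (half-log steps, 0.5% DMSO), with gain or loss scored relative to DMSO.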

Read-out in assay [6]: Apoptosis regulator Bcl-2 (Homo sapiens) (UniProt P10415)
Briefly: LTEA_HepaRG_BCL2: Life Technologies and Expression Analysis (LTEA) Assay for Bcl-2 gene using HepaRG (AID 2283475). In a few lines:
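qRT-PCR of BCL2 transcript, normalized to three housekeeping genes (ACTB, GAPDH, POLR2A), after 48 h chemical exposure of HepaRG cells; concentrations top 100 uM with half-log dilutions, 0.5% DMSO vehicle, duplicates; changes up or down fitted relative to vehicle.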

Read-out in assay [7]: Bcl-2 (BID) gene, BID (gene 637)
Briefly: LTEA_HepaRG_BID: Life Technologies and Expression Analysis (LTEA) Assay for Bcl-2 (BID) gene using HepaRG (AID 2283476). In outline: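 Duplicate 48 h treatments of HepaRG cells in serum-free induction medium spanned 100 uM downward in half-log steps, 0.5% DMSO. Transcript change quantified by qRT-PCR against three housekeeping genes, fitted up or down versus DMSO.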

Read-out in assay [8]: Caspase-3 (Homo sapiens) (UniProt P42574)
Briefly: LTEA_HepaRG_CASP3: Life Technologies and Expression Analysis (LTEA) Assay for cysteine-aspartic acid protease (CASP3) using HepaRG (AID 2283477). In a few lines:
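Read-out is CASP3 mRNA level by TaqMan qRT-PCR in human HepaRG cells after 48 h chemical exposure. Eight half-log concentrations topping at 100 uM were tested in 0.5% DMSO; gain or loss was fitted relative to DMSO.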

Read-out in assay [9]: Cytochrome P450 (CYP24A1), CYP24A1 (gene 1591)
Put plainly: LTEA_HepaRG_CYP24A1: Life Technologies and Expression Analysis (LTEA) Assay for Cytochrome P450 (CYP24A1) using HepaRG (AID 2283478). In outline: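 HepaRG, 48 h chemical exposure, 8-pt half-log CRC from 100 uM, 0.5% DMSO vehicle, duplicates. Endpoint: CYP24A1 mRNA by Fluidigm TaqMan qRT-PCR, normalized ACTB/GAPDH/POLR2A; gain/loss fit vs DMSO.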

Read-out in assay [10]: Cytochrome P450 (CYP1A2), CYP1A2 (gene 1544)
Put plainly: LTEA_HepaRG_CYP1A2: Life Technologies and Expression Analysis (LTEA) Assay for Cytochrome P450 (CYP1A2) using HepaRG (AID 2283479). In a few lines:
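CYP1A2 transcript induction or loss, quantified by Fluidigm qRT-PCR against three housekeeping genes, was fitted bidirectionally against 0.5% DMSO controls. Human HepaRG cells received eight half-log concentrations from 100 uM over 48 h.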

Read-out in assay [11]: cysteine-aspartic acid protease (CASP8), CASP8 (gene 841)
Put plainly: LTEA_HepaRG_CASP8: Life Technologies and Expression Analysis (LTEA) Assay for cysteine-aspartic acid protease (CASP8) using HepaRG (AID 2283480). In a few lines:
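Concentration-response in duplicate up to 100 uM (half-log steps, 0.5% DMSO) on differentiated HepaRG cultures for 48 h. Expression change of CASP8 mRNA is determined by TaqMan qRT-PCR with housekeeping-gene normalization.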

Read-out in assay [12]: Cytochrome P450 (CYP2B6), CYP2B6 (gene 1555)
Put plainly: LTEA_HepaRG_CYP2B6: Life Technologies and Expression Analysis (LTEA) Assay for Cytochrome P450 (CYP2B6) using HepaRG (AID 2283481). In a few lines:
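HepaRG cells plated 48 h, switched to serum-free induction medium, then dosed 48 h (8 points, half-log from 100 uM, 0.5% DMSO). RNA isolated; CYP2B6 expression measured by qRT-PCR; gain or loss fitted relative to DMSO.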

Read-out in assay [13]: Cytochrome P450 2C19 (Homo sapiens) (UniProt P33261)
Put plainly: LTEA_HepaRG_CYP2C19: Life Technologies and Expression Analysis (LTEA) Assay for CYP2C19 using HepaRG (AID 2283482). In a few lines: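 Transcript levels of CYP2C19 were quantified by qRT-PCR after HepaRG cells were treated for 48 hours with test chemicals up to 100 uM (eight half-log concentrations, 0.5% DMSO vehicle). Gain or loss of signal was fitted relative to DMSO.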

Read-out in assay [14]: CYP2C8 (gene 1558)
Briefly: LTEA_HepaRG_CYP2C8: Life Technologies and Expression Analysis (LTEA) Assay for CYP2C8 using HepaRG (AID 2283483). In a few lines:
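This is a transcriptional endpoint in HepaRG cultures: 48 h exposure, highest concentration 100 uM. CYP2C8 mRNA is quantified by TaqMan qRT-PCR.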

Read-out in assay [15]: CYP2C9 (gene 1559)
Put plainly: LTEA_HepaRG_CYP2C9: Life Technologies and Expression Analysis (LTEA) Assay for CYP2C9 using HepaRG (AID 2283484). In outline: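 Eight-point concentration-response (highest 100 uM, half-log dilutions) in HepaRG cells for 48 h; CYP2C9 expression by qRT-PCR normalized to ACTB, GAPDH, POLR2A. Bidirectional fit, DMSO baseline.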

Read-out in assay [16]: CYP2E1 (gene 1571)
Briefly: LTEA_HepaRG_CYP2E1: Life Technologies and Expression Analysis (LTEA) Assay for CYP2E1 using HepaRG (AID 2283485). In a few lines:
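CYP2E1 transcript measured by Fluidigm qRT-PCR against three housekeeping genes in human HepaRG cells treated 48 h (top 100 uM, half-log steps, 0.5% DMSO vehicle). Gain or loss fitted relative to DMSO baseline.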

Read-out in assay [17]: CYP4A11 (gene 1579)
Put plainly: LTEA_HepaRG_CYP4A11: Life Technologies and Expression Analysis (LTEA) Assay for CYP4A11 using HepaRG (AID 2283486). In outline:
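HepaRG, 48 h chem exposure, 8 conc (100 uM top, half-log), 0.5% DMSO vehicle; qRT-PCR readout, housekeeping-gene normalized; bidirectional curve fit vs DMSO baseline.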

Read-out in assay [18]: DNA damage-inducible transcript 3 (DDIT3), DDIT3 (gene 1649)
Briefly: LTEA_HepaRG_DDIT3: Life Technologies and Expression Analysis (LTEA) Assay for DNA damage-inducible transcript 3 (DDIT3) using HepaRG (AID 2283488). In outline:
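DDIT3 transcript was quantified by qRT-PCR with ACTB/GAPDH/POLR2A normalization after 48 h chemical treatment of differentiated HepaRG cells in 0.5% DMSO. Dosing was eight-point, half-log, top 100 uM, duplicate wells. Curves fitted bidirectionally versus DMSO.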

Read-out in assay [19]: Pro-epidermal growth factor (Homo sapiens) (UniProt P01133)
Briefly: LTEA_HepaRG_EGF: Life Technologies and Expression Analysis (LTEA) Assay for Epidermal growth factor (EGF) using HepaRG (AID 2283489). In outline:
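HepaRG, 48 h dosing, 100 uM top, half-log x8, 0.5% DMSO. Readout: TaqMan qRT-PCR (Fluidigm array), housekeeping-normalized. Gain or loss of signal fit vs DMSO.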

Read-out in assay [20]: Cytochrome P450 3A4 (Homo sapiens) (UniProt P08684)
Briefly: LTEA_HepaRG_CYP3A4: Life Technologies and Expression Analysis (LTEA) Assay for CYP3A4 using HepaRG (AID 2283487). In a few lines:
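CYP3A4 transcript measured by TaqMan qRT-PCR and normalized to three housekeeping genes after 48 h chemical exposure of human HepaRG cells. Top concentration 100 uM, half-log steps, 0.5% DMSO vehicle; gain or loss fitted against DMSO baseline.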

Calls of active or inactive are those of the source. How the source made its calls: active means hit-call score of the fitted dose curve at least 0.9, where 1 is the maximum; inactive means score below 0.9.

Chain of Caspase-3 (Homo sapiens) (P42574 whole entry, looked up): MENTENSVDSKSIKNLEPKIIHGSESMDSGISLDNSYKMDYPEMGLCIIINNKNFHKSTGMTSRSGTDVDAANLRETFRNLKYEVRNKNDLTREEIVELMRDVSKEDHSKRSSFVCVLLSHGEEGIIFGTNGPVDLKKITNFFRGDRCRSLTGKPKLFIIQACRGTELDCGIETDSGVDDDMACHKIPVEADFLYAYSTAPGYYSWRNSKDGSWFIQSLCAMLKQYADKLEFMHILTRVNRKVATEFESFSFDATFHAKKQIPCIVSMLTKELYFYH
Chain of Cytochrome P450 2C19 (Homo sapiens) (P33261 whole entry, looked up): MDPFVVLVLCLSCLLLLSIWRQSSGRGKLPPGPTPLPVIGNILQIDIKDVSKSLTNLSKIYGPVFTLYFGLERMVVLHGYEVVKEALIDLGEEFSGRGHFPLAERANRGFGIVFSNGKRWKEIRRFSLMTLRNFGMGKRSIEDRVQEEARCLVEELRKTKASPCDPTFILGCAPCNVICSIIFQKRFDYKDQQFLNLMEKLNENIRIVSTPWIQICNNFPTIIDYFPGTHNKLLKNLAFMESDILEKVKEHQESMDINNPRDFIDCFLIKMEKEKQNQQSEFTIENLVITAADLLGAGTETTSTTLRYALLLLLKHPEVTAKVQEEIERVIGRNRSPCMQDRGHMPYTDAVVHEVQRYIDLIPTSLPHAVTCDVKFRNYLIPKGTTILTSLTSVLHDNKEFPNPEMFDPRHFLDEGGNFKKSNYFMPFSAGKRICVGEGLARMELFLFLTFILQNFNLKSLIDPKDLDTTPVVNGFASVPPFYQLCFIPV
Chain of Apoptosis regulator Bcl-2 (Homo sapiens) (P10415 whole entry, looked up): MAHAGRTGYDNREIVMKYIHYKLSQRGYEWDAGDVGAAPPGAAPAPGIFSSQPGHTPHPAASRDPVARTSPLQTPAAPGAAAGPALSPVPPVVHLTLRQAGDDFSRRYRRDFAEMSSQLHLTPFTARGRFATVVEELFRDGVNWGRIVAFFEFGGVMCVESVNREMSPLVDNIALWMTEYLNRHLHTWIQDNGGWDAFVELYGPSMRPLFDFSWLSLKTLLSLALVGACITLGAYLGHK
Chain of Cytochrome P450 3A4 (Homo sapiens) (P08684 whole entry, looked up): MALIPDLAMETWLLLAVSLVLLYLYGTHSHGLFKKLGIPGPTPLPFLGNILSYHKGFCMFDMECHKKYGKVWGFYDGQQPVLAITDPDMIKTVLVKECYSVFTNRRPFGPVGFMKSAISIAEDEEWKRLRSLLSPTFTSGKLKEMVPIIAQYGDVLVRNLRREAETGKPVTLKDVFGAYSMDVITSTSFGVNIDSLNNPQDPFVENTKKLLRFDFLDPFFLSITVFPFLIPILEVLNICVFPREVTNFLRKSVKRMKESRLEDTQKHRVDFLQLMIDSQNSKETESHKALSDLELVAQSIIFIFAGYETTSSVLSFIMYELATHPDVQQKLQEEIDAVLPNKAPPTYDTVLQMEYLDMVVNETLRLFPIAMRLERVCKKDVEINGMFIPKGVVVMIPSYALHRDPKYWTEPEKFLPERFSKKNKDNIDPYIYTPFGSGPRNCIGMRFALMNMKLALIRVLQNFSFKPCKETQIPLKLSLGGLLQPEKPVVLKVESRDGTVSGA

For the compound `CN(C[C@@H](CC[N+]12CCC(C3CCCCC3)(CC1)CC2)c1ccc(Cl)c(Cl)c1)C(=O)c1cc(C(F)(F)F)cc(C(F)(F)F)c1`, the result in [1], in assay [2], in assay [4], in assay [6], in [7] and in [8] was inactive. Besides, the call in assay [9], in assay [11] and in [19] was inactive. For the same compound, the AC50 in assay [3] is 23.2 µM (active); in assay [5] it was 8.93 µM (active); in assay [10] it was 11.5 µM (active); in [12], 18 µM (active); in assay [13], 29.9 µM (active); in assay [14] it was 25.4 µM (active). Moreover, the AC50 was 12.9 µM (active) in assay [15], 13.7 µM (active) in assay [16], 21.1 µM (active) in [17] and 12.1 µM (active) in [18].
With `O=C1O[C@H]([C@@H](O)CO)C(O)=C1O`, the result in [1], in assay [2], in assay [3], in assay [4], in assay [5] and in [6] was inactive. For the same compound, the outcome in [7], in [8], in assay [9], in [10], in assay [11] and in assay [12] was inactive. Besides, the call in [13], in assay [14], in assay [15], in assay [16], in assay [17] and in assay [18] was inactive. Further, the outcome in [19] was inactive.
Consider `CN(C)C(=O)C1(N2CCCCC2)CCN(CC[C@@]2(c3ccc(Cl)c(Cl)c3)CN(C(=O)c3ccccc3)CCO2)CC1`, for which the AC50 in assay [1] was 27.1 µM (active); in assay [4], 86.8 µM (active); in assay [6] it was 22.6 µM (active); in assay [10] it was 24.2 µM (active); in assay [12], 27.8 µM (active); in assay [13], 23.9 µM (active). Moreover, the AC50 in assay [14] was 28 µM (active); in assay [15], 21.9 µM (active); in assay [16] it was 8.56 µM (active); in assay [17], 14.9 µM (active); in assay [18], 17.5 µM (active); in [19], 25.3 µM (active). For the same compound, the compound was called inactive in assay [2], in assay [3], in assay [7], in assay [8] and in [11].
As to `CC(C)(C)c1cc(/C=C2\SC(N)=NC2=O)cc(C(C)(C)C)c1O`, the compound was called inactive in [1], in assay [3], in [5], in [9], in assay [10] and in assay [14]. In addition, in assay [19], the result was inactive. Moreover, the AC50 was 23.5 µM (active) in [2]; 96.8 µM (active) in assay [4]; 21.1 µM (active) in assay [6]; 15.8 µM (active) in assay [7]; 15.8 µM (active) in [8]; 27.8 µM (active) in assay [11]. Further, the AC50 was 93.7 µM (active) in [12]; 26.3 µM (active) in assay [13]; 12.2 µM (active) in assay [15]; 83.2 µM (active) in assay [16]; 29.1 µM (active) in assay [17]; 22.8 µM (active) in [18].
For `CCCCCc1ccc(N)cc1`, the outcome in assay [1], in [2], in assay [3], in [4], in assay [5] and in assay [6] was inactive. Also, the result in assay [7], in assay [8], in [11], in assay [13], in [15] and in assay [16] was inactive. The call in assay [17], in assay [20], in assay [18] and in assay [19] was inactive. The AC50 is 30.3 µM (active) in [10], 18.8 µM (active) in [12] and 18.7 µM (active) in [14].
For `CCCCCCCCN(C)CCCCCCCC`, the compound was called inactive in assay [1], in assay [2], in [3], in assay [4], in assay [6] and in assay [7]. The compound was called inactive in assay [8], in assay [10], in assay [11], in [12], in assay [13] and in assay [14]. Besides, the compound was called inactive in assay [15], in assay [16], in assay [17], in assay [18] and in assay [19].

Broadly, the AC50 is the concentration giving half of the maximal activity seen.

The values above are taken from PubChem BioAssay (EPA / NIEHS).
